In the supplement of paper PMC11732987, “Enantioselective OTUD7B fragment discovery through chemoproteomics screening and high-throughput optimisation” (Communications Chemistry, 2025):

How the values were obtained:
Assay in all cases: log2 ratio of Biotin-Ahx-Ub-VS probe labelling (fragment/DMSO); higher = less target engagement (more negative = stronger competition), active = hit call of the paper (q ≤ 0.05, log2 ratio ≤ -1)
Conditions in all cases: compound concentration: 200 uM; treatment time: 3 h
[1] = biological target: T1, ALG13 (UniProt Q9NP73)
T1 sequence (whole entry): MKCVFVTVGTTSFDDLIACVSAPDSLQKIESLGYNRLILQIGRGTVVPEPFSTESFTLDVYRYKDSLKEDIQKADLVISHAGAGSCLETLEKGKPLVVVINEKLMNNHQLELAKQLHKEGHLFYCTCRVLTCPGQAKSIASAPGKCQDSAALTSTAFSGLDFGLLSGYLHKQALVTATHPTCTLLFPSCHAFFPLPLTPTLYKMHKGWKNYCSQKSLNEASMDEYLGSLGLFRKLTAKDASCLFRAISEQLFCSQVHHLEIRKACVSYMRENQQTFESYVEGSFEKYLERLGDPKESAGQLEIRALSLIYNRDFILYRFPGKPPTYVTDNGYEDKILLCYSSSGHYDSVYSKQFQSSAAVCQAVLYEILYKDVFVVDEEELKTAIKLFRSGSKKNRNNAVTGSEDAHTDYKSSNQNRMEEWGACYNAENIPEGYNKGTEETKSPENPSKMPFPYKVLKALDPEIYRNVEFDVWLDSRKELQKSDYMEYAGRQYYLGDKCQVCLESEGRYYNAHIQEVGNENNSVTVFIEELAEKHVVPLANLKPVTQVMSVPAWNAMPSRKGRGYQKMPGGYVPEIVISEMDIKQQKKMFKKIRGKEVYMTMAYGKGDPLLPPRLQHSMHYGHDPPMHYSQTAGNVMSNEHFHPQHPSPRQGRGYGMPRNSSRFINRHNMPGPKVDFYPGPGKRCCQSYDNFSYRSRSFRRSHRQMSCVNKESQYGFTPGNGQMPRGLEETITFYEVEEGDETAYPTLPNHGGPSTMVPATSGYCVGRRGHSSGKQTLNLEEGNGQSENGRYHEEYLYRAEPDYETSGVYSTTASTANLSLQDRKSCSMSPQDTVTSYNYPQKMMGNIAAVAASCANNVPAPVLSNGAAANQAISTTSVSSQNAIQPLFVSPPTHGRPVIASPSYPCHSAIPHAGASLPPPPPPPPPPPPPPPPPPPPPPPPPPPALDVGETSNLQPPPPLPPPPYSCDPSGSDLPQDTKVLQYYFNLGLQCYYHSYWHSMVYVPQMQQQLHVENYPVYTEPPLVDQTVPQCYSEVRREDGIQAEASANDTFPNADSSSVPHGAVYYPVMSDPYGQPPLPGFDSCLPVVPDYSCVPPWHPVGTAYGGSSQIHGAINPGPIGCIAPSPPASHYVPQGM
In short: (§1)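 Fragment (200 µM) or vehicle was incubated for 3 h with triplicate HEK293T lysate samples of 495 µg, which were then treated with Biotin-Ahx-Ub-VS at 0.5 µM final for 1 h. Labelled DUBs were enriched on NeutrAvidin, digested with LysC and trypsin, and analysed by diaPASEF LC-MS/MS. Values are average log2 fragment/vehicle ratios from an unpaired t-test on global-median-normalised Spectronaut label-free quantities, using proteins with ≥2 unique peptides.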

[2] = biological target: ATXN3 (UniProt P54252)
ATXN3, sequence (P54252 whole entry): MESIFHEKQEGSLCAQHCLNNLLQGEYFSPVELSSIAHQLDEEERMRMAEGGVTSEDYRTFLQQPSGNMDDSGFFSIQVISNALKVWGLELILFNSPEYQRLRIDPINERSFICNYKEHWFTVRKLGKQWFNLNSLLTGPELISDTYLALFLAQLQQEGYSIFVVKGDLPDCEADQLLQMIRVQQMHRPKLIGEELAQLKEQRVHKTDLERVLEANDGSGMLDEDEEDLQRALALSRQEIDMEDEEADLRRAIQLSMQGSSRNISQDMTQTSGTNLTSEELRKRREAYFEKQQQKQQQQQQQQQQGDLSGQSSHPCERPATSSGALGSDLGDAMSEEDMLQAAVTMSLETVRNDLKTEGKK
In short: as §1

[3] = biological target: T2, BAP1 (UniProt Q92560)
T2 sequence (whole entry): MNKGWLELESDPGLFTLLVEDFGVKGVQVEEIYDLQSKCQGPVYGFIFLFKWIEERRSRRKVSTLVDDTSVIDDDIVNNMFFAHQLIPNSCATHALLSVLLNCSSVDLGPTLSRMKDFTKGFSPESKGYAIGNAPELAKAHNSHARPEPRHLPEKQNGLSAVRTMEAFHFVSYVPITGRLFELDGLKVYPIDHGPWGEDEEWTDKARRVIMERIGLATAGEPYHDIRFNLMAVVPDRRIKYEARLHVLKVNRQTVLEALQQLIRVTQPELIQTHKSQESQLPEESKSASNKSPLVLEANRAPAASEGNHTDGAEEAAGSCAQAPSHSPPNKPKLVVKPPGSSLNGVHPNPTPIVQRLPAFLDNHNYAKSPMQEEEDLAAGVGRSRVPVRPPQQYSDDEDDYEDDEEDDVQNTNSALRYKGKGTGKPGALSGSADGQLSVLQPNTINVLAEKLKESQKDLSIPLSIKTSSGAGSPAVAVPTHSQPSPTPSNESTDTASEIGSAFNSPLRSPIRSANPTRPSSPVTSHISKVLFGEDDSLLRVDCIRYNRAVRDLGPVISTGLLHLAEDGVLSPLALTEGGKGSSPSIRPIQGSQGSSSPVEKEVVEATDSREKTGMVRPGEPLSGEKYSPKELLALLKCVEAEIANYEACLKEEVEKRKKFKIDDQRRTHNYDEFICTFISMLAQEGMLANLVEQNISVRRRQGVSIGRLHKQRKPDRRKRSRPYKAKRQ
In short: as §1

[4] = biological target: EIF3F (UniProt O00303)
EIF3F, sequence (O00303 whole entry): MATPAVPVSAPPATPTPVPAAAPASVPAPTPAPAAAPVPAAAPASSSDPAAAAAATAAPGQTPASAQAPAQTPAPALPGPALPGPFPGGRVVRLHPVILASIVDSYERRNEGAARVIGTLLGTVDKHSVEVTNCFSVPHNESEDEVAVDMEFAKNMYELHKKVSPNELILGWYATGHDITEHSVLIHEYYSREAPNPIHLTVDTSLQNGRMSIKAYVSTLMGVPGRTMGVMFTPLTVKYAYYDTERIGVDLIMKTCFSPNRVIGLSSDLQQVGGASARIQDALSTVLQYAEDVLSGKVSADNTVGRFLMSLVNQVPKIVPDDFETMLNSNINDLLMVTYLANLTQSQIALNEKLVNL
In short: as §1

[5] = biological target: EIF3H (UniProt O15372)
EIF3H, sequence (O15372 whole entry): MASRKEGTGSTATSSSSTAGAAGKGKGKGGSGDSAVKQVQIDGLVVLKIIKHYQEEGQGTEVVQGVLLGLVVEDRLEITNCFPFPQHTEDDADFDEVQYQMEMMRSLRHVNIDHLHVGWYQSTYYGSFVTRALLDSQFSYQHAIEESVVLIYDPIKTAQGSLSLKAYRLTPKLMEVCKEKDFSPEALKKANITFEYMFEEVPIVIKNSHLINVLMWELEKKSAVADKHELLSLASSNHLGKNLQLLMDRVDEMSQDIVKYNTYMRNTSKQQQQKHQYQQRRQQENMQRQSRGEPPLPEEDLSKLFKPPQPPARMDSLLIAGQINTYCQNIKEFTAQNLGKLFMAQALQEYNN
In short: as §1

[6] = biological target: T3, FAM105A (UniProt Q9NUU6)
T3 sequence (whole entry): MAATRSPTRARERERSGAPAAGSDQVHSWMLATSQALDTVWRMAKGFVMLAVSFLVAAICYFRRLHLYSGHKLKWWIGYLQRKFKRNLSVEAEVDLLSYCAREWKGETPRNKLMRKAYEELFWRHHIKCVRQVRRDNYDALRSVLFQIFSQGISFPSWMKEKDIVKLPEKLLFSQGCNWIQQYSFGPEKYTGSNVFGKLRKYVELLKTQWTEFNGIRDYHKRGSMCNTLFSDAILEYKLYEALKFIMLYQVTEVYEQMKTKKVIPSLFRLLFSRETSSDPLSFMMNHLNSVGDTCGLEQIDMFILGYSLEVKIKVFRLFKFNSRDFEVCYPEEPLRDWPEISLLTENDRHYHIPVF
In short: as §1

[7] = biological target: OTUB1 (UniProt Q96FW1)
OTUB1, sequence (Q96FW1 whole entry): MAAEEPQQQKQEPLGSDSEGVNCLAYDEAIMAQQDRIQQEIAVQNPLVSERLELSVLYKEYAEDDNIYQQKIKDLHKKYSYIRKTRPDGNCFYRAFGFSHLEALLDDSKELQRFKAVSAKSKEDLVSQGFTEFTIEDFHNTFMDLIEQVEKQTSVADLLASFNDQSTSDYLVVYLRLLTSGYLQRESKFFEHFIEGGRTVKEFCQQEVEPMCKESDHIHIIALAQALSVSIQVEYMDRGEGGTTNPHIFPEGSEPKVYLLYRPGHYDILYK
In short: as §1

[8] = biological target: T4, OTUD4 (UniProt Q01804)
T4 sequence (whole entry): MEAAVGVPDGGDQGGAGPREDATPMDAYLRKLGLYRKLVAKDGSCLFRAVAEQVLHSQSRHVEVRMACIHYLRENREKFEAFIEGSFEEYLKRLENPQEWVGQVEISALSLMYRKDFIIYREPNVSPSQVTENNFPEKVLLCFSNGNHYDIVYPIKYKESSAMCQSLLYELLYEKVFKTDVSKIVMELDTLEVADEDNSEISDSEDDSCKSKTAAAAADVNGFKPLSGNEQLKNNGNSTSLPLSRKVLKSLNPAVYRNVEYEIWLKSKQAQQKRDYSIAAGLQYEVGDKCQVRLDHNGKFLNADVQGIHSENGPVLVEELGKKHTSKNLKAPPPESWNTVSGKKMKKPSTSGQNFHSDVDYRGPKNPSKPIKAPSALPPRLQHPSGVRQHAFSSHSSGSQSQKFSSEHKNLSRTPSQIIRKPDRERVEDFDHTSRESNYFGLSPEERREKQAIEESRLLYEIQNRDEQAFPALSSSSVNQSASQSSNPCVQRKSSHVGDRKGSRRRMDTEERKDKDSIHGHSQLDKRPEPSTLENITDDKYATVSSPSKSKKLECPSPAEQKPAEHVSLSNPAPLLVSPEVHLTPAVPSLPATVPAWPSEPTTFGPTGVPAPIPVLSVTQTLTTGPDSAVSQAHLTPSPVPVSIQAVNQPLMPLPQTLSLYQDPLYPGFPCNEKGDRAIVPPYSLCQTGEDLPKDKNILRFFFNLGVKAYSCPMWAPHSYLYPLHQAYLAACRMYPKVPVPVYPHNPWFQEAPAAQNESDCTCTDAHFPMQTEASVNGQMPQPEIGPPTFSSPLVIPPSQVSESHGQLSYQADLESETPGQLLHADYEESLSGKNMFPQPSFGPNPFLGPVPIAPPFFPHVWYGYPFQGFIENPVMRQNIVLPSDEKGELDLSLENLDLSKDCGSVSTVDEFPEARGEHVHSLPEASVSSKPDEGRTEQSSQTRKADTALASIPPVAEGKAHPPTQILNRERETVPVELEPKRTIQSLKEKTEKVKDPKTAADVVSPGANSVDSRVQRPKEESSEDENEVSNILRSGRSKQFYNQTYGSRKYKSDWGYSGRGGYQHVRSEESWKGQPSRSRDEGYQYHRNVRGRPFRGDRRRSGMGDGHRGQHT
In short: as §1

[9] = biological target: T5, OTUD5 (UniProt Q96G74)
T5 sequence (whole entry): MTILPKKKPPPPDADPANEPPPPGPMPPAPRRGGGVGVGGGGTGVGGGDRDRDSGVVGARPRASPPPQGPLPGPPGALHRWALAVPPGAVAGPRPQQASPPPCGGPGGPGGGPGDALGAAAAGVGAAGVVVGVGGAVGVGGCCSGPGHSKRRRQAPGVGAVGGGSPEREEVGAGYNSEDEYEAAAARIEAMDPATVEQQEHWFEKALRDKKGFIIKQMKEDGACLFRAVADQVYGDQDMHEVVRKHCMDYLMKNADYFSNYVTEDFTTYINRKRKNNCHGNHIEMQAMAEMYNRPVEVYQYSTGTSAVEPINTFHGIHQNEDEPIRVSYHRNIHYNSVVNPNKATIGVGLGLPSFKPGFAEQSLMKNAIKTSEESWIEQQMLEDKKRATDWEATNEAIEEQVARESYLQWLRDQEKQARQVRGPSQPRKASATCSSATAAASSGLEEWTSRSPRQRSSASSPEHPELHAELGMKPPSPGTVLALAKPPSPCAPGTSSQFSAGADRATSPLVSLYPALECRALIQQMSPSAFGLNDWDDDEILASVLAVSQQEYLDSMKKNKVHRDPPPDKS
In short: as §1

Measured: log2 ratio of Biotin-Ahx-Ub-VS probe labelling

Cl.O=C(CCl)N1CC(c2ccc(Br)cn2)C1
active: [3] -1.49
inactive: [1] 0.23 | [2] -0.38 | [4] -0.158 | [5] 0.134 | [6] 0.0979 | [7] -0.157 | [8] -0.553 | [9] -0.45
